# Experimental data taken from the supplement of paper PMC11628255, “Interference of metal ions on the bioluminescent signal of firefly, Renilla, and NanoLuc luciferases in high-throughput screening assays” (Frontiers in Chemistry, 2024).
# ± gives the standard deviation of the averaged measurements.
# Tested on: firefly luciferase (FLuc)
# Assay: residual bioluminescent signal relative to negative control without GSH; higher = less interference (more residual luciferase signal)
# Details: screening conditions buffer
# Procedure: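 Selected metal salts at 3-4 concentrations tested on purified FLuc, NLuc or RLuc in screening buffer with 0, 0.2 or 2 mM glutathione added; 10 min enzyme pre-incubation at RT, luminescence 10 min after substrate. Signal normalised to negative control without GSH (% N_VALUE); triplicate wells.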
# [1] = metal salt concentration 1 mM, glutathione 0 mM
# [2] = metal salt concentration 1 mM, glutathione 0.2 mM
# [3] = metal salt concentration 1 mM, glutathione 2 mM
Compound,"residual bioluminescent signal (metal salt concentration 0.0001 mM, glutathione 0 mM)","residual bioluminescent signal (metal salt concentration 0.0001 mM, glutathione 0.2 mM)","residual bioluminescent signal (metal salt concentration 0.0001 mM, glutathione 2 mM)","residual bioluminescent signal (metal salt concentration 0.0047 mM, glutathione 0 mM)","residual bioluminescent signal (metal salt concentration 0.0047 mM, glutathione 0.2 mM)","residual bioluminescent signal (metal salt concentration 0.0047 mM, glutathione 2 mM)","residual bioluminescent signal (metal salt concentration 0.02 mM, glutathione 0 mM)","residual bioluminescent signal (metal salt concentration 0.02 mM, glutathione 0.2 mM)","residual bioluminescent signal (metal salt concentration 0.02 mM, glutathione 2 mM)",residual bioluminescent signal [1],residual bioluminescent signal [2],residual bioluminescent signal [3],"residual bioluminescent signal (metal salt concentration 0.2 mM, glutathione 0 mM)","residual bioluminescent signal (metal salt concentration 0.2 mM, glutathione 0.2 mM)","residual bioluminescent signal (metal salt concentration 0.2 mM, glutathione 2 mM)","residual bioluminescent signal (metal salt concentration 0.26 mM, glutathione 0 mM)","residual bioluminescent signal (metal salt concentration 0.26 mM, glutathione 0.2 mM)","residual bioluminescent signal (metal salt concentration 0.26 mM, glutathione 2 mM)"
[Cl][Fe]([Cl])[Cl] [iron(III) chloride],89.7 ± 5%,66.3 ± 5.5%,0.338 ± 0.22%,51.2 ± 3.8%,36.4 ± 2.5%,0.483 ± 0.17%,1.11 ± 0.084%,0.87 ± 0.14%,0.725 ± 0.43%,1.06 ± 0.36%,0.628 ± 0.47%,0.29 ± 0.14%,–,–,–,–,–,–
[Cl][Fe][Cl] [iron(II) chloride],–,–,–,–,–,–,–,–,–,0.58 ± 0.29%,0.556 ± 0.31%,0.531 ± 0.22%,98.6 ± 7.2%,85.2 ± 7.9%,0.483 ± 0.3%,2.17 ± 0.52%,0.87 ± 0.25%,0.387 ± 0.3%
